# For part of these data: Entries with a potency or affinity are not part of this list.
# How the values were obtained:
# Set-up in all cases: scale not given: direction of the effect not stated beside the values
# [1] = molecular target: Protein translocase subunit SecA (Escherichia coli (strain K12)) (UniProt P10408); experiment: Assay to Identify E. coli SecA ATPase Inhibitors; assay type: functional; details: 30 µM
# [2] = molecular target: T1, Ubiquitin-activating enzyme e1, putative (Leishmania donovani (strain BPK282A1)) (UniProt E9BSI1); experiment: Leishmania donovani Ubiquitin Activating Enzyme (LdE1); assay type: functional; details: 30 µM
# T1 sequence (whole entry): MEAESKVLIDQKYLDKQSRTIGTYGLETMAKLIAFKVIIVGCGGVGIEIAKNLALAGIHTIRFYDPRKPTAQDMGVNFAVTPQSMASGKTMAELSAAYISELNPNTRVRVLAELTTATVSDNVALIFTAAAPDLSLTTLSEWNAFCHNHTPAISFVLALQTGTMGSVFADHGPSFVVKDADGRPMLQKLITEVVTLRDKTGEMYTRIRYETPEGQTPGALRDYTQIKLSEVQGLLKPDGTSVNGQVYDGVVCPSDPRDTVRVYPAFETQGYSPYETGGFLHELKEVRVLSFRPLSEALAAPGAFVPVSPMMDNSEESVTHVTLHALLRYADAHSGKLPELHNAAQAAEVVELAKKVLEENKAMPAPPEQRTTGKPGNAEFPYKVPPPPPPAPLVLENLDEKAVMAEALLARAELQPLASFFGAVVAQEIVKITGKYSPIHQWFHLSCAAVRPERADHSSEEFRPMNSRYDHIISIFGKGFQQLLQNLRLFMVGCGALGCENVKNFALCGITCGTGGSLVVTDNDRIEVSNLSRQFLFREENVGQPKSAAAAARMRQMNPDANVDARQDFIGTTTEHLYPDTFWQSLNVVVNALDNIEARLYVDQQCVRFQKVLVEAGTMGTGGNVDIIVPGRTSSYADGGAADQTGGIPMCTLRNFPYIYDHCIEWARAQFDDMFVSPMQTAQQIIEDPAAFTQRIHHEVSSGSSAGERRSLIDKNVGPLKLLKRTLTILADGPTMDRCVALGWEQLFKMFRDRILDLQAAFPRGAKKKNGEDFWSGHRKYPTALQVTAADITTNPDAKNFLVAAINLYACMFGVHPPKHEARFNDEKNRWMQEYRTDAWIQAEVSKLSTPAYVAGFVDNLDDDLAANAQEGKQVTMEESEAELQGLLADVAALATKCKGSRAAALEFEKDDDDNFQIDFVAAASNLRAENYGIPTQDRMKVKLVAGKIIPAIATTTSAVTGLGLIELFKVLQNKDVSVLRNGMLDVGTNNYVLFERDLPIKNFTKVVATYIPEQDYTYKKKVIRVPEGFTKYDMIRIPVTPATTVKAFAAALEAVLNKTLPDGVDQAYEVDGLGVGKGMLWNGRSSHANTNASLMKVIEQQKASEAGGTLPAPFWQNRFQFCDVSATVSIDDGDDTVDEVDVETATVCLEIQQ
# [3] = molecular target: Sialic acid-binding Ig-like lectin 9 (Homo sapiens) (UniProt Q9Y336); experiment: Hs-Siglec9 ALPHAscreen SOP 20170721; details: 10 µM
# Trypanosoma cruzi = experiment: Trypanosoma cruzi phosphomannomutase and mannose-1-phosphate guanylyltransferase assay; assay type: functional; details: 10 µM
# [4] = molecular target: T2, Arginase-2, mitochondrial (Homo sapiens) (UniProt P78540); experiment: in vitro enzyme assay to detect the production of urea directly proportional to the activity of Arginase II; assay type: functional; details: 33.3 µM; note: in the data most compounds retested in dose-response had high values
# T2 sequence (whole entry): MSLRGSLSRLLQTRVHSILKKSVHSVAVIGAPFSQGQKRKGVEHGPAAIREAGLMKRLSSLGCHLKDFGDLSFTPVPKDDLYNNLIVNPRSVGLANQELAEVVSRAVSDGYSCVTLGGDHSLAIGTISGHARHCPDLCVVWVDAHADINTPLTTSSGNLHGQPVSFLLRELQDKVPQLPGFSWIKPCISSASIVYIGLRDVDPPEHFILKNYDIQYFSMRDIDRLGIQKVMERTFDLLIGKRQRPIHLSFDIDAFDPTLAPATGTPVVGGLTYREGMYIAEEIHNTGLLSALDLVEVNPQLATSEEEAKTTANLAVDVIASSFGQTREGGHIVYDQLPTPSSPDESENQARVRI
# [5] = molecular target: T3, Proteasome subunit beta (Trypanosoma cruzi) (UniProt O96673); experiment: Trypanosoma cruzi proteasome chymotrypsin-like activity (TcProtChymo) assay.; note: in the data most compounds retested in dose-response had high values; assay type: functional; details: 9.37 µM
# T3 sequence (whole entry): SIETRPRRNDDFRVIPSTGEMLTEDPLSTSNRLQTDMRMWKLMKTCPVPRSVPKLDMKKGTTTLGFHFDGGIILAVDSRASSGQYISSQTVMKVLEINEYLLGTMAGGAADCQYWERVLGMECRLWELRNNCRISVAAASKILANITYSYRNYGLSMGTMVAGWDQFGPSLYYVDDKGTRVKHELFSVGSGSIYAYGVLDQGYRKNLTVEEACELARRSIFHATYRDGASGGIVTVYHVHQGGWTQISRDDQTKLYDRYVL
# Homo sapiens = species: Homo sapiens; experiment: To identify inhibition of the IFN signalling (Jak-Stat) pathway via expression of an eGFP reporter gene under the control of an IFN-stimulated response element (ISRE) containing MxA promoter.; assay type: functional; details: 30 µM
# [6] = molecular target: T4, Tyrosyl-tRNA synthetase, putative (Trypanosoma cruzi (strain CL Brener)) (UniProt Q4DSP6); experiment: Trypanosoma cruzi tyrosyl tRNA synthetase (TcYRS) _High Tyrosine SOP; assay type: functional; details: 30 µM; note: in the data most compounds retested in dose-response had high values
# T4 sequence (whole entry): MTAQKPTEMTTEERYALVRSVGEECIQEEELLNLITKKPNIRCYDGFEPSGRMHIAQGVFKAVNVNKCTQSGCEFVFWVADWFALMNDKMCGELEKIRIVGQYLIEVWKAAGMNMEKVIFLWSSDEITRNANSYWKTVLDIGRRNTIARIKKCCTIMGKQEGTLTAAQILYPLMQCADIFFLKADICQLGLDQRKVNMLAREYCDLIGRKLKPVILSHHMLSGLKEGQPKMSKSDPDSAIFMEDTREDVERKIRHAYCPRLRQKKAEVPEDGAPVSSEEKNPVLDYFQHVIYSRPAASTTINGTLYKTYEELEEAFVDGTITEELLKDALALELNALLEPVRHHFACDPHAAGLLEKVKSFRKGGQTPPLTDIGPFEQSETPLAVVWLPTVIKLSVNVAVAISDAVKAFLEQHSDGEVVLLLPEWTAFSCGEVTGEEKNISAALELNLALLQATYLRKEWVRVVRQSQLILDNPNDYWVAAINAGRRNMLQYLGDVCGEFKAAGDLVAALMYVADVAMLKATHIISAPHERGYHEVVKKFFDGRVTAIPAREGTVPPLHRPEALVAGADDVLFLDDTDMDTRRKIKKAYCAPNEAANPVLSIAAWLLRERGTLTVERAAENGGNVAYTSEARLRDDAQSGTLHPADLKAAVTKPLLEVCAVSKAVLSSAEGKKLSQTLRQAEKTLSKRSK
# [7] = molecular target: T4, Tyrosyl-tRNA synthetase, putative (Trypanosoma cruzi (strain CL Brener)); experiment: Trypanosoma cruzi tyrosyl tRNA synthetase (TcYRS) SOP; assay type: functional; details: 30 µM
# [8] = molecular target: Chromo domain-containing protein 1 (Saccharomyces cerevisiae (strain ATCC 204508 / S288c) (Baker's yeast)) (UniProt P32657); experiment: ScCHD-1 Enzyme Inhibition Assay; assay type: functional; details: 30 µM; note: in the data most compounds retested in dose-response had high values
# Chromo domain-containing protein 1 (Saccharomyces cerevisiae (strain ATCC 204508 / S288c) (Baker's yeast)), sequence (P32657 whole entry, the tested form may be a part): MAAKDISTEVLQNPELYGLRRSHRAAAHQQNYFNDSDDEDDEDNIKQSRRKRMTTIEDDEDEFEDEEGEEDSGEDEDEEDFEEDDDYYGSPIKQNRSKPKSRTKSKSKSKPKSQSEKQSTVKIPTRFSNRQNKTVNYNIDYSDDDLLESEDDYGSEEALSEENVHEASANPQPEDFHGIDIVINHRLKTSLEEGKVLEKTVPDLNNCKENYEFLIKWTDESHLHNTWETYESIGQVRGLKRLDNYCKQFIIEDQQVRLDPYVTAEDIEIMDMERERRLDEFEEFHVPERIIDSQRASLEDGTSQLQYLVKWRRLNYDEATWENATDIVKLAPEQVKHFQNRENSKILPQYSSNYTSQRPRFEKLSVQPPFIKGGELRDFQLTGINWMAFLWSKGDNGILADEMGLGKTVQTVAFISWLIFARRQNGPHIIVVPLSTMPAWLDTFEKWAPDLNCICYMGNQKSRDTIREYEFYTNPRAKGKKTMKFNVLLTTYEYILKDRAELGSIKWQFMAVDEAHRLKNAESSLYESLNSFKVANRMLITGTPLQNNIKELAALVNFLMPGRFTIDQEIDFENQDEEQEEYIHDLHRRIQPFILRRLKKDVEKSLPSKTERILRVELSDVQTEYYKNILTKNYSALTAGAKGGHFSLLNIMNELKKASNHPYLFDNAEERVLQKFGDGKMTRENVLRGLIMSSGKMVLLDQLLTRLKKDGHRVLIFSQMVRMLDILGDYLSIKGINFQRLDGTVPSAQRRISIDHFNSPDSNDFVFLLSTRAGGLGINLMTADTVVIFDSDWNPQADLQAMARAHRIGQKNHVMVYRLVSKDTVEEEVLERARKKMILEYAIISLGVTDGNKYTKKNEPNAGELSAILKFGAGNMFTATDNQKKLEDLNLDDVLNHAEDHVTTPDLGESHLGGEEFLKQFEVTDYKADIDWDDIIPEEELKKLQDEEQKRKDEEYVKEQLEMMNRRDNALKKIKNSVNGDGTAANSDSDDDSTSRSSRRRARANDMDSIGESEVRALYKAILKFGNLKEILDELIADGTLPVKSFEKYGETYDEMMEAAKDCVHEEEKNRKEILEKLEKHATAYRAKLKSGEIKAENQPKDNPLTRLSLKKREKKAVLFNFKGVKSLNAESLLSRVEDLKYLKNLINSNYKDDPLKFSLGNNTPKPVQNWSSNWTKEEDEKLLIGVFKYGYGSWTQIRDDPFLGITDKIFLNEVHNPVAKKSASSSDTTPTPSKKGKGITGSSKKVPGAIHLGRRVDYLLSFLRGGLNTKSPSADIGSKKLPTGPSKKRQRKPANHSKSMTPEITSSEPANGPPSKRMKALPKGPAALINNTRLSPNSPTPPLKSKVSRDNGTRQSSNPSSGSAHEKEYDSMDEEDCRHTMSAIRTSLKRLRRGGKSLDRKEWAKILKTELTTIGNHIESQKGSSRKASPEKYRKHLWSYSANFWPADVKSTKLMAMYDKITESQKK
# Sialic acid-binding Ig-like lectin 9 (Homo sapiens), sequence (Q9Y336 whole entry): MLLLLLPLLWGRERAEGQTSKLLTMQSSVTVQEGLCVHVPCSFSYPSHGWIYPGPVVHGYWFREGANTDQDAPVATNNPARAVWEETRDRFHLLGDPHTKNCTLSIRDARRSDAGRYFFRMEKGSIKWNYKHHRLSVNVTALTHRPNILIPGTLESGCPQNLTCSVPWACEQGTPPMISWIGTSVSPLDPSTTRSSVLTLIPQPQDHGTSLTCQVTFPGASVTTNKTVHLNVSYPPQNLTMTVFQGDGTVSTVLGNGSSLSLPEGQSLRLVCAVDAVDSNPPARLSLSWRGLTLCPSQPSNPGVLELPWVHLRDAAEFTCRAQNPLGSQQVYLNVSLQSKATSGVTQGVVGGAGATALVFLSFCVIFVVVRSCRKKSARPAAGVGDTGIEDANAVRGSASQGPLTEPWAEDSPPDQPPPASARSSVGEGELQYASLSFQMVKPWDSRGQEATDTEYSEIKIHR
# Protein translocase subunit SecA (Escherichia coli (strain K12)), sequence (P10408 whole entry): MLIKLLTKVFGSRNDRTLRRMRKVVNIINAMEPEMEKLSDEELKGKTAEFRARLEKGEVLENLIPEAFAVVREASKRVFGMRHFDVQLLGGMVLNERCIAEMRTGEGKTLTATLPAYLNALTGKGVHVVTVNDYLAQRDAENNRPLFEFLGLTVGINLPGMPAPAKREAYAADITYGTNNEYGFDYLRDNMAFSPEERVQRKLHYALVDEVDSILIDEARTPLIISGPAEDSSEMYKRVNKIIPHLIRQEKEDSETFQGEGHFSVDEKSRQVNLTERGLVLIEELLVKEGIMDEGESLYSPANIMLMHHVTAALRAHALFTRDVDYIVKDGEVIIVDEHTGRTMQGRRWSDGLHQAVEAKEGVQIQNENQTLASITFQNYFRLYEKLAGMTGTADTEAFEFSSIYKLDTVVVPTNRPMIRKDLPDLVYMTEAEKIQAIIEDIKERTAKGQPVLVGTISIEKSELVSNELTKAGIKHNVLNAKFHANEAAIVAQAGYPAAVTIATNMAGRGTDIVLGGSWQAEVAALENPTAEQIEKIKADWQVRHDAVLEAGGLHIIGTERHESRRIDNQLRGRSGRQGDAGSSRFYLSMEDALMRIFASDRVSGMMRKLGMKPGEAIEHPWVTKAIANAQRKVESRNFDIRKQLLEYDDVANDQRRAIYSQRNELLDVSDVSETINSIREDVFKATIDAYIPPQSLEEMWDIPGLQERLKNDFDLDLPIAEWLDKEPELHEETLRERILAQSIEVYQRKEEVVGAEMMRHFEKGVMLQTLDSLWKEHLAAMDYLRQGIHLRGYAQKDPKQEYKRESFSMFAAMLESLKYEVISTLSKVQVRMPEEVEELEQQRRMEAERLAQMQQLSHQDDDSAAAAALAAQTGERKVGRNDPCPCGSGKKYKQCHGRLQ
SMILES,Percent Effect [1],Percent Effect [2],Percent Effect [3],Percent Effect (Trypanosoma cruzi),Percent Effect [4],Percent Effect [5],Percent Effect (Homo sapiens),Percent Effect [6],Percent Effect [7],Percent Effect [8]
Cc1nnc2n1CCN(C(C(=O)NC1CC1)c1ccccc1)C2 (stereo not given),-3.46%,2.56%,6.36%,3.47%,3.69%,5.72%,8.81%,3.35%,13.2%,-2.99%
Cc1nc(COC[C@@H]2CCC[C@@]23CNCCO3)cs1,-4.17%,6.49%,-6%,-4.19%,4.05%,13%,8.21%,6.84%,2.56%,-5.3%
CCOc1ncccc1C(=O)N1CCCC1c1c(C)nn(C)c1OC (stereo not given),1.2%,0%,10.2%,1.68%,-2.25%,-2.81%,-1.22%,4.9%,11.8%,-4.83%
CC(=O)N1CCOC2(CCN(C(=O)c3cnoc3C)CC2)C1,-3.9%,-1.3%,2.36%,0.682%,-0.405%,0.441%,-5.16%,2.63%,5.13%,2.4%
Cc1cnc(CN(C)C2CCN(CCc3cnn(C)c3)C2)o1 (stereo not given),-3.84%,0%,0.368%,-1%,2.66%,3.65%,2.79%,4.74%,5.13%,-8.2%
Cc1cnc(C(=O)N2C[C@@H]3CN(CC4CCCC4)CCO[C@@H]3C2)cn1,-3.12%,11.7%,4.74%,0.682%,-3.24%,9.97%,11%,5.79%,10.3%,-2.15%
O=C(CSc1ccccn1)N1C[C@H]2CC[C@@H]1CN(Cc1cscn1)C2,-11.4%,0%,4.87%,-3.78%,-0.35%,13.9%,11.3%,-3.72%,-4.88%,-3.86%
Cn1cc(CN2CCOCC3(C2)CN(c2ccccc2)C(=O)CO3)cn1 (stereo not given),-5.71%,9.09%,-4.81%,-1.85%,0%,5.03%,-7.25%,6.84%,10.3%,-1.15%
COC[C@@]12CC[C@@H](N3CCOCC3)C[C@H]1CCN(c1ncccc1Cl)C2,-6.53%,13.5%,12.5%,4.56%,10.8%,7.02%,2.53%,5.85%,19.5%,-2.53%
Cc1ccc(C(=O)N2CCN(Cc3ccsc3)CC2)n1C,-2.67%,5.33%,2.26%,-1.61%,0.887%,5.34%,-8.24%,5.79%,7.69%,-6.68%
CC(NC(=O)N1CCC(OCc2ccccc2)CC1)c1nncn1C (stereo not given),-3.83%,5.33%,-0.332%,7.63%,1.33%,14.8%,15.6%,2.63%,12.8%,-8.27%
c1ccc(CN2CCOCC3(CCN(C4CCOCC4)C3)C2)cc1 (stereo not given),-5.53%,6.49%,-8.07%,-4.58%,-3.24%,22.9%,8.96%,3.68%,10.3%,-0.0594%
